The nature of experiment [1]: growth inhibition of DIPG glioma cells, dose response, cell-based, SU-DIPG-XVII, MIPE5.0, CellTiter-Glo, qHTS (AID 1347060; cut-off not given, nearly all actives have AC50 up to about 26 µM;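 as to AC50: cells exposed to compound for 48 hours before viability readout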). The conditions noted are these: SU-DIPG-XVII viability, CellTiter-Glo ATP luminescence.
The nature of experiment [2]: growth inhibition of DIPG glioma cells, dose response, cell-based, SU-DIPG-XIII, MIPE5.0, CellTiter-Glo, qHTS (AID 1347064; cut-off not given, nearly all actives have AC50 up to about 23 µM;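 as to AC50: cells exposed to compound for 48 hours before the viability read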). The settings on record: SU-DIPG-XIII viability, CellTiter-Glo ATP luminescence.
Experiment [3] can be described thus: JHH-DIPG-1 glioma cell viability, MIPE5.0 library, CellTiter-Glo luminescence, qHTS (AID 1347067; cut-off not given, nearly all actives have AC50 up to about 26 µM;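 also: cells exposed to compound for 48 hours before readout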). The conditions noted are these: JHH-DIPG-1 glioma viability, CellTiter-Glo ATP luminescence. For orientation: ATP-based viability assays read luminescence as a measure of living cells.
Experiment [4] is described as follows: SU-DIPG-XXV glioma cell viability, MIPE5.0 library, qHTS (AID 1347068; cut-off not given, nearly all actives have IC50 up to about 30 µM;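 as to IC50: cells exposed to compound for 48 hours before viability readout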).
Experiment [5] can be described thus: viability loss in pontine glioma line – cell-based, SU-DIPG-XXV, MIPE5.0, CellTiter-Glo, qHTS, dose response (AID 1347065; cut-off not given, nearly all actives have AC50 up to about 26 µM;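 also: cells exposed to compound for 48 hours before ATP readout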). The conditions noted are these: CellTiter-Glo ATP luminescence.
Experiment [6] is described as follows: sensitizers of A549 cells to miR-34 induction, primary screen, imaging, A549 dox-inducible miR-34, nuclei and caspase counts (AID 1347080;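 active = compounds whose cell count with miR-34 switched on is under 0.7 times the count with it off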). The settings on record: A549 miR-34 inducible, Hoechst nuclei count, 48 h.
The nature of experiment [7]: survival rescue of mitochondrial mutant cells in low glucose, primary screen, MELAS cybrids, Rieske KO mouse fibroblasts, CellTiter-Glo (AID 1508586;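 active = mean z-score across replicates of 1.96 or higher in either the MELAS or the Rieske mutant cell line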;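 also: z relative to plate mean and SD of compound and empty wells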).
The nature of experiment [8]: ovarian cancer cell viability with rucaparib, profiling panel, oncology-focused library, rucaparib conditional (AID 1508598). The settings on record: patient-derived ovarian cancer cells, CellTiter-Glo viability, 144 h, stronger effect = lower value.

We go through eleven compounds from PubChem BioAssay.

Inconclusive results are not listed. Activity calls are given as the source filed them.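 The calls were made as follows, unless noted: active = normalized viability below 100% at a tested concentration; inactive = the rest.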

One may read the AC50 as the concentration giving half of the maximal activity seen. As a reminder, the IC50 is the concentration that gives 50% inhibition. As usually defined, the viability is a read-out of living cells in per cent, often relative to untreated cells.

In the case of `CN[C@@H](C)C(=O)N[C@@H]1C(=O)N(Cc2c(C)ccc3ccccc23)c2ccc(C#N)cc2N(C(C)=O)[C@H]1C`, the result in experiment [1], in experiment [2], in experiment [3] and in experiment [4] was inactive.
With `O=C(CCl)Nc1cccc(NC2=NS(=O)(=O)c3ccccc32)c1`, the concentration at half-maximal activity (AC50) in experiment [1] is 11.8 µM (active); in experiment [2] it was 9.34 µM (active); in experiment [3], 5.25 µM (active).
On to `CCOc1ccccc1N=Nc1c(C)[nH]n(-c2nc(-c3ccccc3)cs2)c1=O`, for which the compound was classed as inactive in experiment [1], in experiment [2], in experiment [3] and in experiment [4].
Regarding `Cc1nn(C)c(COc2ccc(N3CCN(S(=O)(=O)N(C)C)CC3)cc2)c1-c1cccc2c(CCCOc3cccc4ccccc34)c(C(=O)O)n(CCN3CCOCC3)c12`, the AC50 was 14.8 µM (active) in experiment [1], 18.6 µM (active) in experiment [2] and 18.6 µM (active) in experiment [3]. In addition, the call in experiment [4] was inactive.
On to `NC1CCCN(c2c(/C=C3\SC(=O)NC3=O)cccc2-c2ccccc2)C1` (stereo not given), for which the result in experiment [1], in experiment [2], in experiment [3] and in experiment [4] was inactive.
As for `NCC1CCN(c2nccc(-c3ccc4ccccc4c3)n2)CC1`, the half-maximal activity concentration (AC50) in experiment [1] is 11.8 µM (active); in experiment [2], 16.6 µM (active); in experiment [3] it was 10.5 µM (active).
Turning to `CN(C)c1cccc(-c2c3c(=O)n(-c4ccccc4Cl)[nH]c3cc(=O)n2C)c1`, the compound was classed as inactive in experiment [1], in experiment [2], in experiment [3] and in experiment [4].
Turning to `Cc1nc(NC(=O)N2CCCC2C(N)=O)sc1-c1ccnc(C(C)(C)C(F)(F)F)c1` (stereo not given), the AC50 in experiment [1] is 5.25 µM (active); in experiment [2] it was 2.63 µM (active); in experiment [5], 2.35 µM (active). Also, the IC50 in experiment [4] is 13.2 µM (active). For the same compound, the fold change was 0.937 (inactive) in experiment [6] (stronger effect = lower value, cell number ratio, induced over uninduced) and 0.696 in experiment [6] (measured here: relative caspase fold change +Dox/-Dox). Further, the cell count came to 5770 in experiment [6] (measured here: total cells with miR-34 induction, stronger effect = lower value) and 6170 in experiment [6] (measured here: total cells without miR-34 induction). Besides, the z-score in experiment [7] (MELAS cybrid survival, CellTiter-Glo 48 h, stronger effect = higher value) was -0.255 (inactive); in experiment [7] (Rieske KO mouse fibroblast survival, CellTiter-Glo 72 h), -0.201.
On to `NS(=O)(=O)c1ccc(S(=O)(=O)Nc2cccc3c(Cl)c[nH]c23)cc1`, for which the concentration at half-maximal activity (AC50) in experiment [1] was 3.32 µM (active); in experiment [2] it was 0.934 µM (active); in experiment [3], 1.18 µM (active).
With `CCCN1CCN(c2ccc(C(=O)NC3(C(=O)NCC#N)CCCCC3)cc2)CC1`, the result in experiment [1], in experiment [2], in experiment [3] and in experiment [4] was inactive.
Consider `Cn1cc(-c2ccc3c(c2)CCN3C(=O)Cc2cccc(C(F)(F)F)c2)c2c(N)ncnc21`, for which the viability in experiment [8] (at 0.000305 µM, OCI-C5x cells, with rucaparib 10 µM, 100% = cells with rucaparib alone) is 120% (inactive); in experiment [8] (at 0.000305 µM, OCI-C5x cells, without rucaparib) it was 118% (inactive); in experiment [8] (at 0.000305 µM, OCI-P5x cells, with rucaparib 20 µM, 100% = cells with rucaparib alone) it was 89.4% (active); in experiment [8] (at 0.000305 µM, OCI-P5x cells, without rucaparib), 96.4% (active); in experiment [8] (at 0.00122 µM, OCI-C5x cells, with rucaparib 10 µM, 100% = cells with rucaparib alone), 116% (inactive); in experiment [8] (at 0.00122 µM, OCI-C5x cells, without rucaparib), 114% (inactive). The viability in experiment [8] (at 0.00122 µM, OCI-P5x cells, with rucaparib 20 µM, 100% = cells with rucaparib alone) was 90.8% (active); in experiment [8] (at 0.00122 µM, OCI-P5x cells, without rucaparib), 99.7% (active); in experiment [8] (at 0.00488 µM, OCI-C5x cells, with rucaparib 10 µM, 100% = cells with rucaparib alone), 116% (inactive); in experiment [8] (at 0.00488 µM, OCI-C5x cells, without rucaparib), 115% (inactive); in experiment [8] (at 0.00488 µM, OCI-P5x cells, with rucaparib 20 µM, 100% = cells with rucaparib alone) it was 92.8% (active); in experiment [8] (at 0.00488 µM, OCI-P5x cells, without rucaparib), 101% (inactive). Moreover, the viability is 107% (inactive) in experiment [8] (at 0.0195 µM, OCI-C5x cells, with rucaparib 10 µM, 100% = cells with rucaparib alone); 114% (inactive) in experiment [8] (at 0.0195 µM, OCI-C5x cells, without rucaparib); 98% (active) in experiment [8] (at 0.0195 µM, OCI-P5x cells, with rucaparib 20 µM, 100% = cells with rucaparib alone); 107% (inactive) in experiment [8] (at 0.0195 µM, OCI-P5x cells, without rucaparib); 106% (inactive) in experiment [8] (at 0.0781 µM, OCI-C5x cells, with rucaparib 10 µM, 100% = cells with rucaparib alone); 113% (inactive) in experiment [8] (at 0.0781 µM, OCI-C5x cells, without rucaparib). The viability in experiment [8] (at 0.0781 µM, OCI-P5x cells, with rucaparib 20 µM, 100% = cells with rucaparib alone) is 88% (active); in experiment [8] (at 0.0781 µM, OCI-P5x cells, without rucaparib), 101% (inactive); in experiment [8] (at 0.313 µM, OCI-C5x cells, with rucaparib 10 µM, 100% = cells with rucaparib alone), 109% (inactive); in experiment [8] (at 0.313 µM, OCI-C5x cells, without rucaparib), 125% (inactive); in experiment [8] (at 0.313 µM, OCI-P5x cells, with rucaparib 20 µM, 100% = cells with rucaparib alone), 79.9% (active); in experiment [8] (at 0.313 µM, OCI-P5x cells, without rucaparib), 107% (inactive). In addition, the viability in experiment [8] (at 1.25 µM, OCI-C5x cells, with rucaparib 10 µM, 100% = cells with rucaparib alone) was 123% (inactive); in experiment [8] (at 1.25 µM, OCI-C5x cells, without rucaparib), 144% (inactive); in experiment [8] (at 1.25 µM, OCI-P5x cells, with rucaparib 20 µM, 100% = cells with rucaparib alone) it was 74.9% (active); in experiment [8] (at 1.25 µM, OCI-P5x cells, without rucaparib) it was 109% (inactive); in experiment [8] (at 5 µM, OCI-C5x cells, with rucaparib 10 µM, 100% = cells with rucaparib alone), 7.91% (active); in experiment [8] (at 5 µM, OCI-C5x cells, without rucaparib), 79% (active). The viability is 53% (active) in experiment [8] (at 5 µM, OCI-P5x cells, with rucaparib 20 µM, 100% = cells with rucaparib alone) and 69.3% (active) in experiment [8] (at 5 µM, OCI-P5x cells, without rucaparib).
